Measured values from PubChem BioAssay (EPA / NIEHS).
Values joined by “and” are separate entries in the source; they are usually repeats but may differ in a detail not shown here. Equal entries are not always repeated. Results filed as inconclusive are left out. Where a structure was tested more than once in an assay, its records may differ in their call. Active and inactive are the calls of the source. How the source made its calls, unless noted: active means hit-call score of the fitted dose curve at least 0.9, where 1 is the maximum; inactive means score below 0.9.

Key:
[1] = ATG_PXRE_CIS: Attagene CIS-FACTORIAL HepG2 Assay for human Pregnane X Receptor Element (PXRE) (AID 2282957); details: HepG2 Attagene CIS-FACTORIAL PXRE reporter, mRNA; actives raise or lower the signal
Outline: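 Transiently transfected HepG2 cells were dosed and incubated for 24 h. RNA was then isolated, DNase-treated, reverse-transcribed and reporter sequences amplified. Labeled, HpaI-digested fragments were quantified by capillary electrophoresis against DMSO.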

[2] = ATG_PPRE_CIS: Attagene CIS-FACTORIAL HepG2 Assay for human Peroxisome Proliferator-activated Response Element (PPRE) (AID 2282958); details: HepG2 PPRE cis-element reporter, Attagene transcription factor profiling; actives raise or lower the signal
Outline: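 Read-out: fluorescent reporter mRNA fragments resolved by capillary electrophoresis after RT-PCR. HepG2 cells carried transiently transfected PPRE-driven cis reporter constructs and were dosed for 24 h; gain or loss of signal fitted relative to DMSO.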

[3] = ATG_Sox_CIS: Attagene CIS-FACTORIAL HepG2 Assay for human SRY-box transcription factor (SOX) (AID 2282960); details: HepG2 Attagene cis-factorial SOX reporter, mRNA; actives raise or lower the signal
Outline: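 Read-out: fluorescent RT-PCR products of SOX1-linked reporter transcripts resolved by capillary electrophoresis, fitted bidirectionally against DMSO. Transiently transfected HepG2 cells, 24 h after chemical exposure, endogenous transcription factor activity.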

[4] = target: Transcription factor Sp1 (Homo sapiens) (UniProt P08047); test: ATG_Sp1_CIS: Attagene CIS-FACTORIAL HepG2 Assay for human Specificity Protein 1 (Sp1) (AID 2282961); details: HepG2 Sp1 cis-reporter transcription, actives raise or lower the signal
Transcription factor Sp1 (Homo sapiens), sequence (P08047 whole entry, looked up): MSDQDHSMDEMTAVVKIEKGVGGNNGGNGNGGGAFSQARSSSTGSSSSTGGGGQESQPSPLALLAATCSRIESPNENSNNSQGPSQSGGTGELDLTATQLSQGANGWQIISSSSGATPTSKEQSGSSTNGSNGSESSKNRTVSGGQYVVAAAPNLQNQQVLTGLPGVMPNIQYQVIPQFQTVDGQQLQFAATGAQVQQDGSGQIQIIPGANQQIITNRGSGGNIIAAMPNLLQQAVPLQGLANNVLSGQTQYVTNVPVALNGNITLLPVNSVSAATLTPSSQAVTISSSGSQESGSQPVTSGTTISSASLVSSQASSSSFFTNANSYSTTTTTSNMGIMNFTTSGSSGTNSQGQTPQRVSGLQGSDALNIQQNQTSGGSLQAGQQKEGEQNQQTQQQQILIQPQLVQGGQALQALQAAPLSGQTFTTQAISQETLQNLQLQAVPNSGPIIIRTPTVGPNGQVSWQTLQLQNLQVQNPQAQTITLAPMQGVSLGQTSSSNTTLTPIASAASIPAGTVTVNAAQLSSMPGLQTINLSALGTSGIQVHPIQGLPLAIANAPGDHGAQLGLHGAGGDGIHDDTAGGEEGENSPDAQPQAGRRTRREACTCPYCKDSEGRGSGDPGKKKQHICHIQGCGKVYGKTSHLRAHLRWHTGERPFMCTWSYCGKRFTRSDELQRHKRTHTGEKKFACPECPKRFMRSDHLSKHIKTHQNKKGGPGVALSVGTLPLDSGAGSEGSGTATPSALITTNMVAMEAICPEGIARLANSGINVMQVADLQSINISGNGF
Outline: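 Read-out: fluorescence of 6-FAM-labeled, HpaI-digested RT-PCR products separated by capillary electrophoresis. HepG2 cells carried transfected cis-element reporter units and were exposed to chemicals for 24 h; gain or loss of signal fitted relative to DMSO.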

[5] = ATG_SREBP_CIS: Attagene CIS-FACTORIAL HepG2 Assay for human Sterol Regulatory Element Binding (SREBP) (AID 2282962); details: HepG2 Attagene cis-factorial SREBP reporter, mRNA; actives raise or lower the signal
Outline: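 HepG2 cells transiently transfected with multiplexed cis-promoter reporter units sensing endogenous transcription factors; reporter mRNA measured 24 h after dosing by RT-PCR, 6-FAM labeling, HpaI digestion and capillary electrophoresis. Bidirectional fit versus DMSO.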

[6] = target: Signal transducer and activator of transcription 3 (Homo sapiens) (UniProt P40763); test: ATG_STAT3_CIS: Attagene CIS-FACTORIAL HepG2 Assay for human Signal Transducer and Activator of Transcription 3 (STAT3) (AID 2282963); details: HepG2, Attagene cis-factorial STAT3 reporter transcription; actives raise or lower the signal
Signal transducer and activator of transcription 3 (Homo sapiens), sequence (P40763 whole entry, looked up): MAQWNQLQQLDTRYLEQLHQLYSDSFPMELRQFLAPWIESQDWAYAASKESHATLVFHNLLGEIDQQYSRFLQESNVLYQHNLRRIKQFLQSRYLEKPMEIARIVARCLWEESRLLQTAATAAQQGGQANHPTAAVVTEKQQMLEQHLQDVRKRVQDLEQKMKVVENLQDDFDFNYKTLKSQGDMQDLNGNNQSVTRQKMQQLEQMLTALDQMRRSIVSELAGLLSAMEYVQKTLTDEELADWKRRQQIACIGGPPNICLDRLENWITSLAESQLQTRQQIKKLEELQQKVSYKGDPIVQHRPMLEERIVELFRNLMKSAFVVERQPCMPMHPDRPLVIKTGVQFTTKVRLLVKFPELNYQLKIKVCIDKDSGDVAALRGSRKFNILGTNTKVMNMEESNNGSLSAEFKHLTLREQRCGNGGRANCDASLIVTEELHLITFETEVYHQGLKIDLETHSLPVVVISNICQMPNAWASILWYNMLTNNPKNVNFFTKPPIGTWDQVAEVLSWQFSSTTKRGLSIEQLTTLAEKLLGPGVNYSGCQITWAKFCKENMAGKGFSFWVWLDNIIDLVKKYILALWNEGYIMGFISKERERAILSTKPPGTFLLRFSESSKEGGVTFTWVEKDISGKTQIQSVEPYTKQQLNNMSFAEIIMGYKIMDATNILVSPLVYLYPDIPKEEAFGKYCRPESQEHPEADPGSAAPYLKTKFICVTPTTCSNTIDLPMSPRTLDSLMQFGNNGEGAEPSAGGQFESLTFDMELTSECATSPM
Outline: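 HepG2 cells transiently transfected with cis-element-driven multiple reporter transcription units; after 24 h chemical exposure, reporter mRNA measured by RT-PCR, 6-FAM primer-extension labelling, HpaI digestion and capillary electrophoresis. Bidirectional fitting versus DMSO baseline.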

[7] = ATG_TCF_b_cat_CIS: Attagene CIS-FACTORIAL HepG2 Assay for human T-Cell-Factor with beta-catenin (TCF/b-cat) (AID 2282965); details: HepG2 TCF/beta-catenin cis-reporter transcription, actives raise or lower the signal
Outline: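 HepG2 cells transiently transfected with multiple cis-promoter-regulated reporter transcription units, so endogenous transcription factor activity is measured. Reporter mRNA read 24 hours after dosing by RT-PCR, fluorescent labelling and capillary electrophoresis; bidirectional fitting against DMSO.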

[8] = ATG_TAL_CIS: Attagene CIS-FACTORIAL HepG2 Assay for human TAL Basal Promoter (AID 2282966); details: HepG2 Attagene cis-factorial TAL promoter reporter; actives raise or lower the signal;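 further: background control endpoint measuring basal TAL promoter reporter mRNA not a specific factor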
Outline: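 Readout: reporter mRNA, fluorescence by CE. System: HepG2, transient multi-reporter transfection, endogenous TF activity. Exposure: 24 h. Analysis: bidirectional, DMSO-normalized; background control.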

[9] = ATG_TGFb_CIS: Attagene CIS-FACTORIAL HepG2 Assay for human Transforming Growth Factor (TGF) (AID 2282967); details: HepG2 Attagene CIS TGFb reporter, mRNA transcription; actives raise or lower the signal
Outline: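 After a 24-hour incubation with compound, transfected HepG2 cells were lysed for RNA; reporter cDNA was amplified, fluorescently end-labeled and separated by CE. DMSO served as baseline for bidirectional fits.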

[10] = ATG_VDRE_CIS: Attagene CIS-FACTORIAL HepG2 Assay for human Vitamin D Receptor Element (VDRE) (AID 2282968); details: HepG2 VDRE cis-reporter transcription, actives raise or lower the signal
Outline: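 HepG2 cells transiently transfected with cis-element reporter units, dosed 24 h; reporter mRNA measured by RT-PCR, 6-FAM labeling, HpaI digestion and capillary electrophoresis. Activity fitted bidirectionally against DMSO baseline.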

[11] = target: Steroid hormone receptor ERR1 (Homo sapiens) (UniProt P11474); test: ATG_ERRa_TRANS: Attagene TRANS-FACTORIAL HepG2 Assay for human Estrogen-Related Receptor alpha (ERRa) (AID 2282971; active means hit-call score of the fitted dose curve at least 0.9, where 1 is the maximum); details: HepG2 Attagene TRANS reporter, ERRa transactivation
Steroid hormone receptor ERR1 (Homo sapiens), sequence (P11474 whole entry, looked up, the tested form may be a part): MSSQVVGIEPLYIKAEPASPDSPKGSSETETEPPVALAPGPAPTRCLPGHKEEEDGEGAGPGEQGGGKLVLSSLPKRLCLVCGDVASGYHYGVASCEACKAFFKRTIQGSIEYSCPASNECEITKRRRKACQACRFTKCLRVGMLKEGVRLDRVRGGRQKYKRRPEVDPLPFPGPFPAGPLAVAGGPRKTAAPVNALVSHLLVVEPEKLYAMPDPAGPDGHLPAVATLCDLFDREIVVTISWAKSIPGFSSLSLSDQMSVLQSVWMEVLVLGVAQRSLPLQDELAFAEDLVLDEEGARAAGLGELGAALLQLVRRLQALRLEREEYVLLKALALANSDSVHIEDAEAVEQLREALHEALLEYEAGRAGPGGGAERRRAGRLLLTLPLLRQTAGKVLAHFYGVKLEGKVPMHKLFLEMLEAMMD
Outline: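 HepG2 cells were transiently transfected with multiple GAL4-UAS reporter units, then dosed with compound for 24 h. Total RNA was reverse-transcribed, reporter cDNA PCR-amplified and fluorescently labelled, and fragments resolved by capillary electrophoresis; induction was compared with DMSO.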

[12] = target: X-box-binding protein 1 (Homo sapiens) (UniProt P17861); test: ATG_Xbp1_CIS: Attagene CIS-FACTORIAL HepG2 Assay for human X-box Binding Protein 1 (XBP1) (AID 2282972); details: HepG2 XBP1 cis-element reporter, Attagene multiplex; actives raise or lower the signal
X-box-binding protein 1 (Homo sapiens), sequence (P17861 whole entry, looked up): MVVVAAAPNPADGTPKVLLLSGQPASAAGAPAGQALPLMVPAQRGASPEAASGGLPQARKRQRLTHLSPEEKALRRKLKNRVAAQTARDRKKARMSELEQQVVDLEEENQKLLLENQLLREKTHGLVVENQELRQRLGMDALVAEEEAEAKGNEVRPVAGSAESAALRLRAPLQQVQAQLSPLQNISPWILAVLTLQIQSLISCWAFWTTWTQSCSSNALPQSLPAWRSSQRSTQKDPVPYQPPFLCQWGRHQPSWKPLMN
Outline: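 HepG2 cells transiently transfected with multiple cis-element reporter units report endogenous TF activity; 24 h exposure, then reporter mRNA measured by RT-PCR, 6-FAM labelling, HpaI digestion and capillary electrophoresis. Bidirectional fitting versus DMSO.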

[13] = ATG_GAL4_TRANS: Attagene TRANS-FACTORIAL HepG2 Assay for GAL4 (Internal Marker) (AID 2282976; active means hit-call score of the fitted dose curve at least 0.9, where 1 is the maximum); details: HepG2 Attagene TRANS GAL4 internal marker reporter
Outline: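 Fluorescence from capillary electrophoresis of labelled RT-PCR products quantifies reporter mRNA induction after 24 h dosing of HepG2 cells carrying transfected GAL4-UAS reporter transcription units. Vehicle DMSO serves as baseline.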

[14] = target: Glucocorticoid receptor (Homo sapiens) (UniProt P04150); test: ATG_GR_TRANS: Attagene TRANS-FACTORIAL HepG2 Assay for human Glucocorticoid Receptor (GR) (AID 2282978; active means hit-call score of the fitted dose curve at least 0.9, where 1 is the maximum;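 further: activators score as hits since higher reporter transcript over DMSO is fitted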); details: HepG2 Attagene TRANS GR reporter, mRNA transcription
Glucocorticoid receptor (Homo sapiens), sequence (P04150 whole entry, looked up, the tested form may be a part): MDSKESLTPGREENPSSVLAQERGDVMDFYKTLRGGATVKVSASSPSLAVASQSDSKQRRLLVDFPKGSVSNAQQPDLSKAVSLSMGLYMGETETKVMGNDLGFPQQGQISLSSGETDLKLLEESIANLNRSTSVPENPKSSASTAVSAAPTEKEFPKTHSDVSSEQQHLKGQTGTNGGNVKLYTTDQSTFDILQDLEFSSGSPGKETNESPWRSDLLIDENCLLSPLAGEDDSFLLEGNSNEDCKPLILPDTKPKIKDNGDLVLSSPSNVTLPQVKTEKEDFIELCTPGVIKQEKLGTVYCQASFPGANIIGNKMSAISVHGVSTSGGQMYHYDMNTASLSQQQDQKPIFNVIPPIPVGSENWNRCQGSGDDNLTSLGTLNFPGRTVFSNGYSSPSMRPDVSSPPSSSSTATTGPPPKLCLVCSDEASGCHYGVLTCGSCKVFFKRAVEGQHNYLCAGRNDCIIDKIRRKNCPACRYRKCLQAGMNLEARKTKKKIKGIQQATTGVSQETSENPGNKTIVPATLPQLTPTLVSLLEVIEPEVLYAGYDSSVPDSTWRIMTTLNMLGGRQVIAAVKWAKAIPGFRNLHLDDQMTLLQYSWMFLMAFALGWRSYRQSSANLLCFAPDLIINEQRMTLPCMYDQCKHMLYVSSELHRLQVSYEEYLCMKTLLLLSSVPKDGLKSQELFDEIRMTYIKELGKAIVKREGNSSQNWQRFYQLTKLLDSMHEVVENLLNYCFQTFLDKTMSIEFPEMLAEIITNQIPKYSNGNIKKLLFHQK
Outline: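 Transient MRTU transfection of HepG2 (GAL4-UAS reporters, exogenous NR-GAL4 chimeras), 24 h dosing. Readout: reporter transcript via RT-PCR + capillary electrophoresis fluorescence. Positive direction vs DMSO baseline.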

[15] = ATG_TA_CIS: Attagene CIS-FACTORIAL HepG2 Assay for human TA Basal Promoter (AID 2282964); details: HepG2 Attagene CIS-factorial TA basal promoter reporter; actives raise or lower the signal
Outline: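 Transient MRTU transfection of HepG2 preceded 24 h compound exposure. Reporter mRNA levels were then read by RT-PCR with capillary electrophoresis, and this background-control endpoint was fitted bidirectionally to DMSO.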

[16] = target: Estrogen-related receptor gamma (Homo sapiens) (UniProt P62508); test: ATG_ERRg_TRANS: Attagene TRANS-FACTORIAL HepG2 Assay for human Estrogen-Related Receptor gamma (ERRg) (AID 2282977; active means hit-call score of the fitted dose curve at least 0.9, where 1 is the maximum;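 further: hits increase reporter signal over DMSO so potencies reflect activators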); details: HepG2 Attagene TRANS reporter, ERRg transactivation
Estrogen-related receptor gamma (Homo sapiens), sequence (P62508 whole entry, looked up, the tested form may be a part): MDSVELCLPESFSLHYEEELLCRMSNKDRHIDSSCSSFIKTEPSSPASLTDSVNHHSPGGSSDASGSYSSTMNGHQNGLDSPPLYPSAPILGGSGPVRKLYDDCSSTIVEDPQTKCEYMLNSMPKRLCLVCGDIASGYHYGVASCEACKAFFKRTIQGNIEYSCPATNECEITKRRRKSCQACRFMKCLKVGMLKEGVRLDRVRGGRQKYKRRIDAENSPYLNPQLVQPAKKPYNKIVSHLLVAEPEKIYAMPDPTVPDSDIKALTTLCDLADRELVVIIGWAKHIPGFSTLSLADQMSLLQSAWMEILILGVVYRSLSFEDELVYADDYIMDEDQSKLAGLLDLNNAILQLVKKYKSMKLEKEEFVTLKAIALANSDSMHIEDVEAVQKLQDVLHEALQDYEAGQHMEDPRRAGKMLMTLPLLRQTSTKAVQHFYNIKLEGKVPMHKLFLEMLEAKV
Outline: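 Transient HepG2 transfectants, 24 h compound exposure, GAL4-UAS reporter mRNA by RT-PCR/6-FAM labelling/capillary electrophoresis; positive direction vs DMSO.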

[17] = ATG_RORE_CIS: Attagene CIS-FACTORIAL HepG2 Assay for human RAR-related Orphan Receptor Element (RORE) (AID 2282959); details: HepG2 Attagene cis-factorial RORE reporter, mRNA; actives raise or lower the signal
Outline: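 Readout: fluorescent reporter mRNA by RT-PCR plus capillary electrophoresis, 24 h after dosing transfected HepG2 cells. Endogenous transcription factor activity on a cis promoter element is measured. Gain or loss of signal fitted against DMSO.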

[18] = target: Nuclear receptor subfamily 1 group I member 3 (Homo sapiens) (UniProt Q14994); test: ATG_CAR_TRANS: Attagene TRANS-FACTORIAL HepG2 Assay for human Constitutive Androstane Receptor (CAR) (AID 2282969; active means hit-call score of the fitted dose curve at least 0.9, where 1 is the maximum;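 further: activators raise reporter mRNA above DMSO so AC50 marks induction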); details: HepG2 Attagene TRANS-FACTORIAL CAR reporter
Nuclear receptor subfamily 1 group I member 3 (Homo sapiens), sequence (Q14994 whole entry, looked up, the tested form may be a part): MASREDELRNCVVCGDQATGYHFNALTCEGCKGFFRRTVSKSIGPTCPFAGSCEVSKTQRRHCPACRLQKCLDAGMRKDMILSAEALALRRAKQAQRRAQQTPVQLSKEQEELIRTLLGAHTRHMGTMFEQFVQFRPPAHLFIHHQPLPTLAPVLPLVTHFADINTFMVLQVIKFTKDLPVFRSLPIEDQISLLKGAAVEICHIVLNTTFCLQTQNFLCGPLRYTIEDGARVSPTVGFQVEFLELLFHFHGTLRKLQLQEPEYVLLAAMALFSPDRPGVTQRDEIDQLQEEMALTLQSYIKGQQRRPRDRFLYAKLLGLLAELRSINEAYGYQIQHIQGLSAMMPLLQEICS
Outline: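 HepG2 cells transiently transfected with multiplexed GAL4-UAS reporter units expressing chimeric NR-Gal4 proteins; compound exposure 24 h. Reporter mRNA measured by RT-PCR, 6-FAM labelling, HpaI digestion and capillary electrophoresis; gain-of-signal fitted against DMSO baseline.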

[19] = target: Estrogen receptor (Homo sapiens) (UniProt P03372); test: ATG_ERa_TRANS: Attagene TRANS-FACTORIAL HepG2 Assay for human Estrogen Receptor alpha (ERa) (AID 2282970; active means hit-call score of the fitted dose curve at least 0.9, where 1 is the maximum); details: HepG2 Attagene TRANS ERa GAL4 reporter, mRNA
Estrogen receptor (Homo sapiens), sequence (P03372 whole entry, looked up, the tested form may be a part): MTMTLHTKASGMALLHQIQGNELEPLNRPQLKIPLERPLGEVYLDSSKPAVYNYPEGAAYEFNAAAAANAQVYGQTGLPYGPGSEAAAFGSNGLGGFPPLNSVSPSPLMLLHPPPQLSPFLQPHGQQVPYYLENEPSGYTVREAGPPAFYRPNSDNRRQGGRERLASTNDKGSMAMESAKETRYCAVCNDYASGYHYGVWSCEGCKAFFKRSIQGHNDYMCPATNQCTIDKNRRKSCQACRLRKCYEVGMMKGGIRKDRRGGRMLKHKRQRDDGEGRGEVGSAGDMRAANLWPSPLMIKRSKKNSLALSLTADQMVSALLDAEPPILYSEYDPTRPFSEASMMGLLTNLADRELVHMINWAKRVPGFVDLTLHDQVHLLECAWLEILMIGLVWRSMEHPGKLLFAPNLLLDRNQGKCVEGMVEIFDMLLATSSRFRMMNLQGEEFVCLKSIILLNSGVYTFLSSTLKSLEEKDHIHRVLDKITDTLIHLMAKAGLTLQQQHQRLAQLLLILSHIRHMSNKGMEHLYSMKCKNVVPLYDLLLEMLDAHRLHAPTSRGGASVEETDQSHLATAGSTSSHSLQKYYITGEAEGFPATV
Outline: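 Transactivation via ERa-Gal4 chimera in HepG2; 24 hour incubation; reporter mRNA detected by fluorescence RT-PCR and capillary electrophoresis.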

[20] = ATG_M_19_TRANS: Attagene TRANS-FACTORIAL HepG2 Assay for M19 Transcription Factor (Internal Marker) (AID 2282974; active means hit-call score of the fitted dose curve at least 0.9, where 1 is the maximum); details: HepG2 Attagene TRANS-FACTORIAL M19 internal marker reporter
Outline: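 24 h chemical exposure of transiently transfected HepG2 (MRTU library). RNA → oligo(dT) RT → PCR → 6-FAM labelling → HpaI cut → CE fluorescence. Positive-direction fit vs DMSO baseline; background internal-marker readout.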

## FC(F)(F)C1(F)C(F)(F)C(F)(F)C(F)(F)C(F)(C(F)(F)F)C1(F)F (stereo not drawn)
[1]
  outcome: inactive
[2]
  outcome: inactive
[3]
  outcome: inactive
[4]
  outcome: inactive
[5]
  outcome: inactive
[6]
  outcome: inactive
[7]
  outcome: inactive
[8]
  outcome: inactive
[9]
  outcome: inactive
[10]
  outcome: inactive
[11]
  outcome: inactive
[12]
  outcome: inactive
[13]
  outcome: inactive
[14]
  outcome: inactive

## O=C(c1cc(O)c(O)c(O)c1)c1ccc(O)c(O)c1O
[1]
  outcome: inactive
[2]
  outcome: inactive
[3]
  outcome: inactive
[4]
  outcome: inactive
[5]
  outcome: inactive
[6]
  outcome: inactive
[15]
  outcome: inactive
[7]
  outcome: inactive
[8]
  outcome: inactive
[9]
  outcome: inactive
[10]
  outcome: inactive
[12]
  outcome: inactive
[14]
  outcome: inactive

## CN(C)c1ccc(C(=C2C=CC(=[N+](C)C)C=C2)c2ccccc2)cc1
[1]
  outcome: inactive
[3]
  AC50: 1.36 µM (active)
  outcome: inactive
[4]
  AC50: 1.43 µM (active)
  outcome: inactive
[6]
  outcome: inactive
[7]
  AC50: 2.07 µM (active) and 2.43 µM (active)
[8]
  outcome: inactive
[9]
  AC50: 1.85 µM (active)
  outcome: inactive
[10]
  AC50: 1.82 µM (active) and 1.3 µM (active)
[12]
  AC50: 1.94 µM (active)
  outcome: inactive
[13]
  outcome: inactive
[16]
  outcome: inactive
[14]
  outcome: inactive

## CS(=O)(=O)c1ccc([C@@H](CC2CCCC2)C(=O)Nc2cnccn2)cc1Cl
[1]
  AC50: 1.91 µM (active)
[17]
  AC50: 60.2 µM (active)
[3]
  AC50: 170 µM (active)
[4]
  AC50: 160 µM (active)
[5]
  AC50: 136 µM (active)
[6]
  outcome: inactive
[15]
  AC50: 100 µM (active)
[7]
  AC50: 50.6 µM (active)
[8]
  AC50: 148 µM (active)
[9]
  outcome: inactive
[12]
  AC50: 70.7 µM (active)
[16]
  outcome: inactive

## Cc1cc(=O)oc2cc(O)ccc12
[1]
  AC50: 8.35 µM (active) and 25.5 µM (active)
[3]
  outcome: inactive
[4]
  outcome: inactive
[5]
  outcome: inactive
[6]
  outcome: inactive
[15]
  outcome: inactive
[7]
  outcome: inactive
[8]
  outcome: inactive
[9]
  outcome: inactive
[10]
  AC50: 36 µM (active)
  outcome: inactive
[18]
  outcome: inactive
[19]
  AC50: 50.6 µM (active) and 53.8 µM (active)
[12]
  outcome: inactive
[20]
  outcome: inactive

## CCC(C)c1ccccc1O (stereo not drawn)
[1]
  AC50: 27.4 µM (active) and 30.9 µM (active)
[2]
  outcome: inactive
[3]
  outcome: inactive
[4]
  outcome: inactive
[5]
  outcome: inactive
[6]
  outcome: inactive
[15]
  outcome: inactive
[7]
  AC50: 164 µM (active)
  outcome: inactive
[8]
  outcome: inactive
[9]
  outcome: inactive
[10]
  AC50: 74.6 µM (active)
  outcome: inactive
[12]
  outcome: inactive
[13]
  outcome: inactive

## CCO[Si](CCC1CCC2OC2C1)(OCC)OCC (stereo not drawn)
[1]
  outcome: inactive
[2]
  outcome: inactive
[3]
  outcome: inactive
[4]
  outcome: inactive
[5]
  outcome: inactive
[6]
  outcome: inactive
[15]
  outcome: inactive
[7]
  outcome: inactive
[8]
  outcome: inactive
[9]
  outcome: inactive
[18]
  outcome: inactive
[19]
  outcome: inactive
[12]
  outcome: inactive
[13]
  outcome: inactive
[16]
  outcome: inactive
[14]
  outcome: inactive

## O=CC(F)(F)C(F)(F)C(F)(F)F
[1]
  outcome: inactive
[2]
  outcome: inactive
[3]
  outcome: inactive
[6]
  outcome: inactive
[15]
  outcome: inactive
[7]
  outcome: inactive
[8]
  outcome: inactive
[9]
  outcome: inactive
[10]
  outcome: inactive
[19]
  outcome: inactive
[12]
  outcome: inactive
[13]
  outcome: inactive
